Screening results: PubChem BioAssay, several laboratories
BoNT F protease: BoNT/F light chain protease inhibitors, primary screen, biochemical, flow cytometry, MLPCN library; Botulinum neurotoxin type F light chain protease (Clostridium botulinum); Multiplex microsphere protease cleavage assay; inhibition, % at 10 µM; hit rate 0.22% among 360,000; AID 588497, 2011; in the data active means inhibition above about 35%, passing the limit was not always enough; inconclusive means no clear call, values can overlap the other calls
BoNT-A LC inh2: BoNT/A light chain protease inhibitors, primary screen, biochemical, flow cytometry, MLPCN library; Botulinum neurotoxin type A light chain protease (Clostridium botulinum A str. ATCC 3502); multiplex microsphere protease substrate cleavage; inhibition, % at 10 µM; hit rate 0.17% among 360,000; AID 588499, 2011
Bead autofluor: compound fluorescence in toxin protease inhibitor counterscreen; AID 624483; fluorescence intensity (test concentration not listed); compound autofluorescence counterscreen, microsphere flow cytometry; stronger effect = higher value; hit rate 3.1% among 360,000; in the data active means fluorescence intensity above about 16000; inconclusive means no clear call, values can overlap the other calls
MazEF act: activators of E. coli MazEF toxin-antitoxin RNase, primary screen, biochemical, fluorescence, uHTS; hit rate 0.32% among 350,000; activation, % at 20 µM; FAM/BHQ RNA-DNA oligo cleavage fluorescence, 5 h; Endoribonuclease toxin MazF (Escherichia coli (strain K12)), P0AE70; in the data active means activation above about 50%
Target sequence (P0AE70 whole entry, looked up): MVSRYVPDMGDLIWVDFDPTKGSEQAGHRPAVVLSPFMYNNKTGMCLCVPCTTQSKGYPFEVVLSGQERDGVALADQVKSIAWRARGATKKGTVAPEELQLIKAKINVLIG
Anthrax LF inh2: Bacillus anthracis LF protease inhibitors, primary screen, biochemical, multiplex microsphere, MLPCN library; hit rate 0.12% among 360,000; AID 588501, 2011; Lethal factor (Bacillus anthracis), P15917; multiplex microsphere protease cleavage assay; inhibition, % at 10 µM
Hits are given with their value. Only some compounds are listed: those with a hit (about 3.7% of all), similar ones and a draw of the others. Unless noted, no stated cut-off is given here; in the data, active means inhibition above about 30%; inconclusive means no clear call, values can overlap the other calls; inactive means below that.

Cc1c(C)c2ccc(OCC(=O)Nc3ccccn3)c(C)c2oc1=O was read as MazEF act inactive.
O=S(=O)(Nc1ccc2c(c1)oc1ccccc12)N1CCCC1 was read as BoNT F protease inactive, BoNT-A LC inh2 inactive, Bead autofluor inactive, MazEF act inactive and Anthrax LF inh2 inactive.
Screening COC(=O)[C@@H](NC(=O)Nc1cccc(OC)c1)C(C)C returned BoNT F protease inactive, BoNT-A LC inh2 inactive, Bead autofluor 21593, MazEF act inactive and Anthrax LF inh2 inactive.
CC(=O)Nc1ccc(CN2C(=O)C(C)(C)ON=C2c2ccc(NC(C)=O)cc2)cc1 was read as BoNT F protease inactive, BoNT-A LC inh2 inactive, Bead autofluor inactive and Anthrax LF inh2 inactive.
Screening Cc1ccc(/C(C#N)=C\c2ccc(N3CCOCC3)o2)cc1 returned BoNT F protease inactive, BoNT-A LC inh2 inactive, Bead autofluor inactive, MazEF act inactive and Anthrax LF inh2 inactive.
Screening COc1cc(-c2noc(CCCC(=O)NCc3ccco3)n2)cc(OC)c1OC returned BoNT F protease inactive, BoNT-A LC inh2 inactive, Bead autofluor 21043, MazEF act inactive and Anthrax LF inh2 inactive.
`Cc1noc(NS(=O)(=O)c2ccc(NC(=O)CSc3nnc(-c4ccccc4)n3C3CCCCC3)cc2)c1C` gave BoNT F protease inactive, BoNT-A LC inh2 inactive, Bead autofluor 22405, MazEF act inactive and Anthrax LF inh2 inactive.
For CC(C)c1ccc(/C=C/c2[nH]c(=O)[nH]c(=O)c2[N+](=O)[O-])cc1 the results were BoNT F protease 37.3, BoNT-A LC inh2 inactive, Bead autofluor inactive, MazEF act inactive and Anthrax LF inh2 inactive.
CC(C)CCNC(=O)CSc1nc2ccsc2c(=O)n1NC(=O)c1ccccc1 was read as BoNT F protease inactive, BoNT-A LC inh2 inactive, Bead autofluor 21825, MazEF act inactive and Anthrax LF inh2 inactive.
Screening C=CCN(CC(=O)NCc1ccccc1)C(=O)c1csnn1 returned BoNT F protease inactive, BoNT-A LC inh2 inactive, Bead autofluor 24034, MazEF act inactive and Anthrax LF inh2 inactive.
COc1ccccc1CN1C[C@@H]2C[C@@H](c3ccc(C)cc3)N3CCC[C@@]23C1=O was read as BoNT F protease inactive, BoNT-A LC inh2 inactive, Bead autofluor inactive, MazEF act inactive and Anthrax LF inh2 inactive.
Screening Cc1cccc(C)c1NC(=O)C1C2C=CC(C2)C1C(=O)NCc1ccccn1 (configuration not stated) returned BoNT F protease inactive, BoNT-A LC inh2 inactive, Bead autofluor inactive, MazEF act inactive and Anthrax LF inh2 inactive.
For CCC(=O)N1CCc2cc(S(=O)(=O)NCCC(=O)N3CC=C(c4ccccc4)CC3)ccc21 the results were BoNT F protease inactive, BoNT-A LC inh2 inactive, Bead autofluor 22498 and Anthrax LF inh2 inactive.
`CCCS(=O)(=O)NC(=O)C1(C)CCCN(C(=O)c2ccc3ccccc3c2)C1` (configuration not stated) gave BoNT F protease inactive, BoNT-A LC inh2 inactive, Bead autofluor inactive and Anthrax LF inh2 inactive.
`OC[C@@H]1CN(Cc2ccncc2)C[C@H](n2cnc3c(NCc4ccncc4)ncnc32)O1` gave BoNT F protease inactive, BoNT-A LC inh2 inactive, Bead autofluor inactive and Anthrax LF inh2 inactive.
Screening Cc1[nH]c(=O)[nH]c(=O)c1S(=O)(=O)NCC12CC3CC(CC(C3)C1)C2 returned BoNT F protease inactive, BoNT-A LC inh2 inconclusive, Bead autofluor 21375, MazEF act inactive and Anthrax LF inh2 inactive.
Screening COc1ccc(CC(=O)Nc2c3c(nn2-c2ccccc2C)CS(=O)C3)cc1 (configuration not stated) returned BoNT F protease inactive, BoNT-A LC inh2 inactive, Bead autofluor 20787, MazEF act inactive and Anthrax LF inh2 inactive.
Screening CC(=O)c1cccc(NC(=O)c2oc(C)nc2C)c1 returned BoNT F protease inactive, BoNT-A LC inh2 inactive, Bead autofluor 24179, MazEF act inactive and Anthrax LF inh2 inactive.
`COc1ccc(OCc2nnc(SCC(=O)Nc3ccccc3Cl)o2)cc1` gave BoNT F protease inactive, BoNT-A LC inh2 inactive, Bead autofluor inactive, MazEF act inactive and Anthrax LF inh2 inactive.
For CCOC(=O)C(Oc1ccc2c(-c3ccc(OC)cc3)cc(=O)oc2c1C)c1ccccc1 (configuration not stated) the results were BoNT F protease inactive, BoNT-A LC inh2 inconclusive, Bead autofluor 22308, MazEF act inactive and Anthrax LF inh2 inactive.
Screening CCCc1ccc2c(C(F)(F)F)cc(C(F)(F)F)cc2n1 returned BoNT F protease inactive, BoNT-A LC inh2 inactive, Bead autofluor inactive and Anthrax LF inh2 inactive.
Screening CC(=NCCN1CCOCC1)c1c(O)n(-c2ccccc2C)c(=O)[nH]c1=O returned BoNT F protease inactive, BoNT-A LC inh2 inactive, Bead autofluor 23519, MazEF act inactive and Anthrax LF inh2 inactive.
